Reference: PubChem BioAssay AID1036 (National Center for Advancing Translational Sciences (NCATS), 2008)
Results filed as inconclusive are left out. The source made the active and inactive calls. Calls come from the whole dose curve.

Assay: NSCLC 1 Cell Viability Secondary Assay for qHTS Assay for Epigenetic Modulator
Details: NSCLC 1 cells viability, MTS absorbance, 4 days
Text: NIH Molecular Libraries Screening Centers Network [MLSCN] NIH Chemical Genomics Center [NCGC] MLSCN Grant: 1 X01 MH079860-01 Assay Provider: Elisabeth D. Martinez, University of Texas SW Medical Center NCGC Assay Overview: This secondary assay characterizes selected actives identified in the qHTS of the Locus Derepression (LDR) assay (PubChem AID 597). The LDR assay detects the derepression of a GFP reporter that is stably integrated in a region of the genome of murine c127i mammary cells that is presumably silenced. Compounds that cause derepression of the locus to express GFP are identified by enumerating GFP positive cells using a laser-scanning microplate cytometer. […] NSCLC 1 cell viability was measured using Cell Titer 96 AQueous One (Promega), an assay which detects the ability of metabolically active cells to reduce a tetrazolium salt substrate (MTS), into a soluble formazan product that can be measured by colorimetry.
NCGC Assay Protocol Summary NSCLC 1 cells were plated in 96-well flat bottom tissue culture dishes (Corning) and grown overnight at 37 C and 5% CO2, then treated with compounds, incubated 4 days, and assayed for viability using the Cell Titer 96 AQueous One kit (Promega) according to the manufacturer's protocol. Absorbance at 490 nm and 650 nm (reference) was measured by a Spectra Max (Molecular Devices). […]

## CN1CSC(=S)N(C)C1
  outcome: inactive
